From PubChem BioAssay AID1275 (Emory University Molecular Libraries Screening Center, 2008) come the findings set out here.

Molecules are shown by their SMILES. The campaign covered roughly 1,000 compounds. About 160 (16%) were called active. The rule behind the calls is not given here. The list shows a part of the results.

For this assay, the target named is Neutrophil cytosol factor 1 (Homo sapiens) (UniProt P14598). The assay can be described thus: p47phox binding inhibitors, dose response, biochemical, NADPH oxidase regulatory subunit, fluorescence polarization (AID 1275). To be noted: at 12.5 µM. On the technique in general: Fluorescence polarisation rises when a labelled molecule tumbles more slowly, as on binding a larger partner.
Chain of Neutrophil cytosol factor 1 (Homo sapiens) (P14598 whole entry, looked up): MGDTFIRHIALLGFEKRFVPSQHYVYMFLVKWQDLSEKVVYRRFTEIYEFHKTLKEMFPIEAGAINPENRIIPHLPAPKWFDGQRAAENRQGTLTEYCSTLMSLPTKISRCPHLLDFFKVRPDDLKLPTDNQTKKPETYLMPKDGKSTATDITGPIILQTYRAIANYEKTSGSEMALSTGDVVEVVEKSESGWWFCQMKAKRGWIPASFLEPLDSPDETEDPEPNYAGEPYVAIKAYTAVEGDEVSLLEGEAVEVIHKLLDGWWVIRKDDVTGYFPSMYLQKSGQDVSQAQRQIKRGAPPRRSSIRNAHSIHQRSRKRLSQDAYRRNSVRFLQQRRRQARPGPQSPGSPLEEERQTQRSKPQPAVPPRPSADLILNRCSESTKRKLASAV
Take `O=C1NC(=O)N(Cc2ccc(F)cc2)C(=O)/C1=C\c1ccc(N2CCCC2)cc1`: the percent of control, lower = inhibition is -40.7 (active).
